This is a sample that favours compounds with a hit; in the whole collection about 10% have one here.
NIH3T3 tox: NIH 3T3 cell cytotoxicity | 94,000 compounds, 4.3% hits | AID 1345082 | Potency, µM (doses to about 96.7 µM), without a hit: at the top dose activity change, negative = cytotoxicity, hits mostly inhibitors | NIH 3T3 viability, CellTiter-Glo ATP luminescence, 48-72 h; also: % is scaled to controls: 0 for no effect and ±100 for the full control effect; nearly all actives have a fitted effect of over 55% in size
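Cells were seeded at 400 per well, treated with pin-transferred compound, and kept 48 or 72 hr at 37 °C before CellTiter-Glo addition and luminescence imaging of cellular ATP.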
FLuc inh: inhibitors of firefly (Photinus pyralis) luciferase; Potency, µM (titrated, usually from 115 µM), hits mostly inhibitors; AID 1347043; P08659; 76,000 compounds, 2.5% hits; purified P. pyralis luciferase, luminescence, biochemical; also: % is scaled to controls: 0 for no effect and ±100 for the full control effect; nearly all actives have a fitted effect of over 65% in size
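Luminescence read by CCD imager after adding enzyme (10nM final) to wells holding compound, titrated in qHTS. Substrates 10uM each D-luciferin and ATP; buffer 50mM Tris acetate pH 7.5, 10mM Mg acetate, Tween-20, BSA.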
GPT2 inhibitor: inhibitors of human GPT2 alanine aminotransferase; Q8TD30; Potency, µM (doses to about 57.7 µM), without a hit: at the top dose activity change, negative = inhibition, usual class: inhibitors; AID 1671188; 100,000 compounds, 0.25% hits; Recombinant GPT2, coupled pyruvate oxidase/HRP Amplex Red fluorescence; also: % is scaled to controls: 0 for no effect and ±100 for the full control effect; nearly all actives have a fitted effect of over 60% in size
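Fluorescence of coupled pyruvate oxidase/HRP/Amplex Red system (50uM Amplex, 30 min, dark) reports pyruvate formed by GPT2. Enzyme reaction: 10ng/uL GPT2, 2mM L-alanine, 250uM a-KG, 30 min room temperature, pH 7.5; 50uM AOA control.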
NPR1 antag: antagonists of human natriuretic peptide receptor Npr1. HEK293 hNpr1 GloSensor cGMP, ANP-stimulated luminescence. Potency, µM (top dose mostly 46.3 µM), for the others: at the highest dose activity change, negative = inhibition, usual class: inhibitors. 76,000 compounds, 1.6% hits. AID 1347048; calls by dose curve; also: % is scaled to controls: 0 for no effect and ±100 for the full control effect; nearly all actives have a fitted effect of over 60% in size
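Compound pre-incubated 30 min at room temperature on GloSensor-loaded HEK293 cells stably carrying hNpr1 and the pGS-40F cGMP biosensor. Stimulation uses hNppA at 0.1 nM final; luminescence is taken at baseline and 20 min post-agonist.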
HEK293 tox: kills HEK 293 cells. Potency, µM (top dose mostly 115 µM), without a hit: at the highest dose activity change, negative = cytotoxicity, hits mostly inhibitors. HEK 293 viability, ATP luminescence (CellTiter-Glo), 48-72 h. 94,000 compounds, 6.6% hits. AID 1345083; also: % is scaled to controls: 0 for no effect and ±100 for the full control effect; nearly all actives have a fitted effect of over 60% in size
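Read-out: CellTiter-Glo ATP luminescence. Cells: HEK 293, 250 cells/well. Exposure: 48 or 72 hr, 37 degree Celsius.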
NPR1 antag cnf: hNpr1 antagonism, confirmation assay | 1,400 compounds, 76% hits | Potency, µM (series often up to 57.6 µM), inactives show top-dose activity change, negative = inhibition, hits mostly inhibitors | HEK293 hNpr1 cGMP GloSensor luminescence, ANP-stimulated | AID 1347044 | shares compounds with NPR1 antag; calls by dose curve; also: nearly all actives have a fitted effect of over 70% in size
Npr2 selectivity: hNpr2 antagonism, selectivity versus Npr1. shares compounds with NPR1 antag. 1,400 compounds, 67% hits. Potency, µM (highest dose often 57.6 µM), for inactives: at the top dose activity change, negative = inhibition, actives largely listed as inhibitors. HEK293 hNpr2 GloSensor cGMP luminescence, CNP-stimulated; calls by dose curve; also: nearly all actives have a fitted effect of over 70% in size
Target sequence (P20594 whole entry, looked up): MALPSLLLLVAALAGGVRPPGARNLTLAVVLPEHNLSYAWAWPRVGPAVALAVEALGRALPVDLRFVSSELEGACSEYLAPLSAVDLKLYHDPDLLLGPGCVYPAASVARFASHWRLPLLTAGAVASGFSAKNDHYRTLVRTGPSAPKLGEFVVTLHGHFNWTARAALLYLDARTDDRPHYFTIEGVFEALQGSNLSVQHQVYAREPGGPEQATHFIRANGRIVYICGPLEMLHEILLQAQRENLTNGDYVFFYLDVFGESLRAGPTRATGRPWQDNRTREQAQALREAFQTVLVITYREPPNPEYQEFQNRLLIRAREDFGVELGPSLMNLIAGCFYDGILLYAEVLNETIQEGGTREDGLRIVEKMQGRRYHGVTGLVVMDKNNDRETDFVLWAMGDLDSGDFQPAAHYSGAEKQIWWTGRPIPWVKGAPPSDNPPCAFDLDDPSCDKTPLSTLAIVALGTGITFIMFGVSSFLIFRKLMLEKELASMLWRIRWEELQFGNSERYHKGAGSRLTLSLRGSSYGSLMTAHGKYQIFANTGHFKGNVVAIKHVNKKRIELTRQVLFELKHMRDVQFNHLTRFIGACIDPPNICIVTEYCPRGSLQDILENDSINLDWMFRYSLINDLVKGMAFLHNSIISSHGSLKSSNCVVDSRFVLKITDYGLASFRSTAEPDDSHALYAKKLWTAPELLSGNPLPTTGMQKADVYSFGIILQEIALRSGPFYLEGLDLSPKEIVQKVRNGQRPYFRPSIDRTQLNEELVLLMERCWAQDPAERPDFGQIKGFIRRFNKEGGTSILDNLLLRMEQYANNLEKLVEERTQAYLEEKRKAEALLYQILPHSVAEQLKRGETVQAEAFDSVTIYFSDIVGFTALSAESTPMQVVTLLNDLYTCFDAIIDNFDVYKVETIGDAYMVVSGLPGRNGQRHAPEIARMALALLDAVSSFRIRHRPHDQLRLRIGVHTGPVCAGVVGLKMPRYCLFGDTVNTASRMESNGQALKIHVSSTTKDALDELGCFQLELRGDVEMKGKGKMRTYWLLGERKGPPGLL
FLuc inh counter: FLuc enzyme inhibition, Npr1 counter-screen; purified FLuc enzyme, luminescence, Km substrate; shares compounds with NPR1 antag; Potency, µM (highest dose often 57.6 µM), for the others: top-dose activity change, negative = inhibition, hits mostly inhibitors; 1,400 compounds, 0.7% hits; also: 0% is about no effect
GloSensor cGMP: control cell line activity, Npr1 antagonist counter-screen. shares compounds with NPR1 antag. HEK293 GloSensor cGMP, SNP-stimulated, luminescence. Potency, µM (top dose mostly 57.6 µM), for inactives: at the top dose activity change, negative = inhibition, actives largely listed as inhibitors. 1,400 compounds, 69% hits; calls by dose curve; also: % is scaled to controls: 0 for no effect and ±100 for the full control effect; nearly all actives have a fitted effect of over 70% in size
* = called active by the depositor; i = inactive; ? = inconclusive; . = no result given; [ ] = remark or other dose. Unless noted, calls follow the shape of the dose curve; as a rule, active = well fitted curve in the direction sought with a large enough effect; inconclusive = small, poorly fitted or top-dose-only effect, or another doubt; inactive = no such curve, though single readings can be large; an effect the other way counts as inactive or inconclusive. Potency is read from the fitted curve at half-maximal effect.

SMILES	NIH3T3 tox	FLuc inh	GPT2 inhibitor	NPR1 antag	HEK293 tox	NPR1 antag cnf	Npr2 selectivity	FLuc inh counter	GloSensor cGMP
Cc1ccc(NC(=O)c2cc(NC(=O)C3CC3)cc3nc(C)ccc23)cc1	?	i	1%	4%	?	.	.	.	.
Cc1ccc(CN2C[C@@H](CO)[C@H](c3nc(-c4ccncc4)no3)C2)cc1	?	i	-19%	11µM*	?	24µM*	24µM*	-7%	24µM*
CC(C)c1cc(C(=O)NC2CCN(c3ncccc3C#N)CC2)n(C)n1	?	i	-2%	7.1µM*	?	8.6µM*	12µM*	1%	7.7µM*
O=C(c1ccc(Cl)cc1)N1CCN(c2cc(-c3ccc(Cl)cc3)[nH]n2)CC1	32µM*	i	i	11µM*	40µM*	22µM*	22µM*	4%	22µM*
c1ccc(OCc2noc(-c3ccc(NCC4CCCCO4)nc3)n2)cc1 (stereo unspecified)	?	?	4%	-20%	?	.	.	.	.
O=C(NCc1cccc(C(F)(F)F)c1)[C@@H]1CCCN1c1nccc(Nc2ccccc2Cl)n1	?	.	-18%	.	?	.	.	.	.
O=C(c1ccccc1F)N1CCC2(CC1)CC(c1cccnc1)=NO2	-19%	i	i	-12%	-21%	.	.	.	.
Cc1cc(-c2nc(-c3c(C)noc3C)cc3c2cc(C)n3CCN(C)C)ccn1	?	i	-26%[88.5 µM]	-5%[70.6 µM]	?	.	.	.	.
COc1cccc(-c2noc(CC3CCN(C(=O)c4cccc(Cl)c4)CC3)n2)c1	?	i	i	8.9µM*	?	7.7µM*	11µM*	-12%	7.7µM*
Cn1nccc1C(=O)N1CCCN(CCc2ccccc2)c2ccccc21	?	i	i	?	?	19µM*	14µM*	-1%	-29%
Cc1ccc(F)cc1CN1CCC2(CCCO2)CCC1=O (stereo unspecified)	-3%	i	-3%[11.5 µM]	-2%	-7%	.	.	.	.
O=C1CCC2(CCN(c3nc4ccccc4s3)CC2)CN1Cc1cccnc1	-25%	i	-26%	13µM*	?	17µM*	19µM*	-5%	15µM*
COC(=O)c1cccc(NC(=S)N[C@H]2CO[C@H]3[C@@H]2OC[C@@H]3n2cc(-c3ccccc3)nn2)c1	?	i	-5%	11µM*	?	12µM*	17µM*	-7%	12µM*
COc1cccc(C(=O)Nc2cnc(-c3ccccc3)nc2)c1	-22%	i	-7%	-29%	?	.	.	.	.
Cn1cc(CC(=O)N2CCCc3ncc(C(=O)Nc4cccc(Cl)c4)cc32)c2ccccc21	?	i	2%	-24%	?	-30%	-28%	-1%	-23%
Cc1nccc(N2CCC(Oc3cnc4c(ccn4CCN[S+](C)(=O)[O-])c3)CC2)n1	?	i	3%[88.5 µM]	28µM*	?	31µM*	35µM*	-2%[86.2 µM]	25µM*
O=C(Nc1ccc(Cl)cc1Cl)c1cn2c(n1)CN(C(=O)c1ccccc1)CC2	?	.	i	.	?	22µM*	22µM*	-10%	19µM*
Cc1nc2cccnc2n1CC1CCCN(S(=O)(=O)c2ccc(C(C)C)cc2)C1 (stereo unspecified)	?	i	2%	?	?	27µM*	?	4%	24µM*
O=C1c2cc(N3CCOCC3)nc(-c3cccc(F)c3)c2CN1Cc1ccccc1	?	i	-13%[88.5 µM]	?	?	28µM*	?	-1%[86.2 µM]	?
Cn1ccnc1C(=O)N1C[C@@H](COCC2CC2)[C@H](c2ccncc2)C1	i	i	-3%	-4%	i	.	.	.	.
Cc1nn2c(c1-c1ccccc1C(C)C)N(CCC(C)C)CCC2	8.9µM*	i	-14%[88.5 µM]	2.5µM*	11µM*	1.6µM*	2.5µM*	-10%[86.2 µM]	1.8µM*
CN1C[C@@H](NC(=O)CC(C)(C)C)C[C@H]1c1nc(-c2ccc3c(c2)OCO3)no1	?	i	-8%[88.5 µM]	25µM*	?	?	?	-3%[86.2 µM]	40µM*
Cc1ccc(-c2noc([C@@H]3Cc4nc[nH]c4CN3C(=O)NC(C)C)n2)cc1	?	i	-23%[88.5 µM]	-4%[70.6 µM]	-4%[172 µM]	.	.	.	.
CCOc1ccccc1C1NC(=O)N(CC(=O)Nc2cccc(C(F)(F)F)c2)C2=C1C(=O)OC2 (stereo unspecified)	45µM*	i	i	?	?	?	-27%	-9%	?
O=C(NCc1cccnc1)[C@@H]1C[C@@H](c2ccc(F)cc2)N(CCOc2ccccc2)C1	?	i	-9%[88.5 µM]	-18%[70.6 µM]	?	.	.	.	.
Cc1cccc(NC(=O)[C@@H]2CN(S(C)(=O)=O)C[C@H]2c2ccncc2)c1	-18%	.	4%	.	i	.	.	.	.
CC(C)c1noc(CC2CCN(C(=O)c3ccc(F)cc3)CC2)n1	-34%	i	i	?	?	?	?	-1%	?
CN1CC[C@@H](c2c(O)cc(O)c3c(=O)cc(-c4ccc(C(F)(F)F)cc4Cl)oc23)[C@@H]1CO	.	.	i	.	.	.	.	.	.
C[C@]1(CO)[C@H]2Cc3sc(NC(=O)c4ccc(F)cc4)nc3[C@@H](CC(=O)NC3CCCCC3)[C@]2(C)CC[C@H]1O	?	i	4%	-1%	?	.	.	.	.

Screening results as filed in PubChem.
